Screens: PubChem, Fisher Drug Discovery Resource Center
mcGAS RapidFire: inhibitors of mouse cGAS; recombinant mouse cGAS, cGAMP by RapidFire MS; inhibition, % at 12.5 µM; 130,000 tested, 0.18% active; Q8C6L5;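 active = inhibition of cGAS enzyme activity at or above 60%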;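 note: enzyme stimulated by 45 bp dsDNA with ATP and GTP substrates; cGAMP share of summed cGAMP plus half ATP and half GTP signals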
Target sequence (Q8C6L5 whole entry, looked up): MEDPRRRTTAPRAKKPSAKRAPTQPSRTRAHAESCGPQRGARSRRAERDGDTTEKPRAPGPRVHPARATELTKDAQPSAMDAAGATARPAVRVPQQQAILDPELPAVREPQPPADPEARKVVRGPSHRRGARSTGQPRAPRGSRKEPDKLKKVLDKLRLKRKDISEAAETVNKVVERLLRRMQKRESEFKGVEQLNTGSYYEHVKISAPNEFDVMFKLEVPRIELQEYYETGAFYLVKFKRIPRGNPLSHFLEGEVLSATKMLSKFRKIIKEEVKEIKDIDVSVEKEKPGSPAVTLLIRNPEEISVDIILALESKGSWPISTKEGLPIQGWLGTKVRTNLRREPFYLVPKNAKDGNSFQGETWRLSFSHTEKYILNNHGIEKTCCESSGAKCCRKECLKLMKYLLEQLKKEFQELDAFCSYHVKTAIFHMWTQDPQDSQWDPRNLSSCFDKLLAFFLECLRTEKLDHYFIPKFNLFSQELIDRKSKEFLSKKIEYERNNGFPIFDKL
Numbers without * were called inactive; ! = not active in a repeat. The entries come from a sample that favours hits as a whole.

How did COc1ccc(NS(=O)(=O)c2cc(C)ccc2C)cc1OC do in these assays?
mcGAS RapidFire: -9

What do the screens show for `O=C(O)c1snc(-c2ccccc2)c1NC(=O)C1CC1`?
mcGAS RapidFire: -2

Results for NS(=O)(=O)c1cc2c(cc1Cl)NCNS2(=O)=O ?
mcGAS RapidFire: -1

How did O=S(=O)(N=Cc1c(O)ccc2ccccc12)c1ccccc1 do in these assays?
mcGAS RapidFire: 17

How did O=C(COC(=O)C1CCOCC1)NCc1ccco1 do in these assays?
mcGAS RapidFire: -13

How did O=C(Nc1ccc(Br)cc1C(F)(F)F)C1CC1 do in these assays?
mcGAS RapidFire: -6

Results for Cc1cnc(-n2cnnc2)c(-c2cccc(C(C)N3CCCC3)c2)c1 (stereo not drawn) ?
mcGAS RapidFire: -12

What do the screens show for `Cc1cc(C)cc(CN2C(=O)NC3(CCOc4ccccc43)C2=O)c1` (stereo not drawn)?
mcGAS RapidFire: -5

What do the screens show for `Cc1ccc(/C(=C2\OC(=O)c3ccccc32)[N+](=O)[O-])c(C)c1`?
mcGAS RapidFire: 5

What do the screens show for `O=c1[nH]nc(C2CCCN(C/C=C/c3ccco3)C2)n1-c1ccccc1` (stereo not drawn)?
mcGAS RapidFire: -31

What do the screens show for `Cc1ccc(C)c(OC(C)C(=O)NCCNc2cccnc2)c1` (stereo not drawn)?
mcGAS RapidFire: -3

How did COc1ccc2[nH]c(=O)c(CN3CCC(N4CCCC(O)C4)CC3)cc2c1 (stereo not drawn) do in these assays?
mcGAS RapidFire: 2

How did COc1cccc2c1C(=O)c1c(O)c3c(c(O)c1C2=O)C[C@@](O)(C(C)=O)C[C@@H]3O[C@H]1C[C@H](N)[C@H](O)[C@H](C)O1 do in these assays?
mcGAS RapidFire: 91*!

Results for O=C(CCl)Nc1nc(-c2c[nH]c3ccccc23)cs1 ?
mcGAS RapidFire: 72*

What do the screens show for `Cc1cc(C(=O)N2CCCC(Nc3ccc(F)cc3)C2)c(C)o1` (stereo not drawn)?
mcGAS RapidFire: -3

What do the screens show for `Cc1nn(-c2ccc(F)cc2)c(C)c1C(=O)OCC1(C)COC1`?
mcGAS RapidFire: -3

How did COc1cc(-c2cccc(C(=O)O)c2)ccc1NC(C)=O do in these assays?
mcGAS RapidFire: -32

What do the screens show for `C=CCn1c(SCC(=O)c2c(N)n(C)c(=O)n(C)c2=O)nc2sc3c(c2c1=O)CCCC3`?
mcGAS RapidFire: -7

What do the screens show for `Cc1cc2nc3c(=O)[nH]c(=O)nc-3n(C)c2cc1C=O`?
mcGAS RapidFire: 91*

What do the screens show for `Cc1ccc(-c2cnc(CCC(=O)N3CCc4ccccc4C3)o2)cc1C`?
mcGAS RapidFire: 78*

What do the screens show for `O=C(Nc1ccc2scnc2c1)C1CC(=O)N(CC2CC2)C1` (stereo not drawn)?
mcGAS RapidFire: -13

Results for O=C(Nc1cccnc1)c1cccc(S(=O)(=O)NC2CCS(=O)(=O)C2)c1 (stereo not drawn) ?
mcGAS RapidFire: -6

Results for O=C(CSCc1ccccc1)c1ccccc1Br ?
mcGAS RapidFire: 0

Results for CN(CCN1CCCC1CCCO)c1ccccc1 (stereo not drawn) ?
mcGAS RapidFire: -6

How did CC1Sc2ccc(-c3ccco3)cc2N(Cc2ccc(Cl)cc2)C1=O (stereo not drawn) do in these assays?
mcGAS RapidFire: 66*

What do the screens show for `CCOC(=O)c1cccnc1N1CCn2nc(C(=O)N3CCOCC3)cc2C1`?
mcGAS RapidFire: -13

Results for CC(C)c1nc(NC(=O)c2ccc(CNC(=O)C(C)(C)C)cc2)n[nH]1 ?
mcGAS RapidFire: 77*

Results for COc1coc(C(=O)Nc2nc(C)cs2)cc1=O ?
mcGAS RapidFire: -8

How did COc1cccc(CN2CCCn3cccc3C2c2ccc(F)cc2F)c1 (stereo not drawn) do in these assays?
mcGAS RapidFire: 6

Results for Cc1ccccc1Cn1c(=O)c2c(nc3n(CCN(C)C)c(C)cn23)n(C)c1=O ?
mcGAS RapidFire: -5

What do the screens show for `CC(C)(C)/[N+]([O-])=C/c1ccc(S(=O)(=O)O)cc1S(=O)(=O)O`?
mcGAS RapidFire: -6

Results for CSc1ncc(CN2CCCC(CCC(=O)N3CCOCC3)C2)cn1 (stereo not drawn) ?
mcGAS RapidFire: 2

How did CCOC(=O)c1cccc2c1-c1ccccc1/C2=N/O do in these assays?
mcGAS RapidFire: -16

Results for O=C1CN(c2ccc(C(=O)N3CCCN(c4ncccn4)CC3)cn2)CCN1 ?
mcGAS RapidFire: -7

What do the screens show for `CC(=O)[C@]1(O)Cc2c(O)c3c(c(O)c2[C@@H](O[C@H]2C[C@H](N)[C@H](O)[C@H](C)O2)C1)C(=O)c1ccccc1C3=O`?
mcGAS RapidFire: 90*

Results for COC(=O)COC(=O)c1cc2ccccc2[nH]1 ?
mcGAS RapidFire: 0

Results for CCOC(=O)C(O)(CC(=O)NNc1c(F)c(F)c(F)c(F)c1F)C(F)(F)F (stereo not drawn) ?
mcGAS RapidFire: -5

Results for CC(c1nc2ccccc2c(=O)[nH]1)N1CCN(S(=O)(=O)c2cccc(F)c2)CC1 (stereo not drawn) ?
mcGAS RapidFire: -5

Results for Cc1oc2nc3c(c(=O)n(Cc4ccc(Cl)cc4Cl)c(=O)n3C)n2c1C ?
mcGAS RapidFire: 3

How did CC1CN(S(=O)(=O)N2CC3CCCC3C2)CCO1 (stereo not drawn) do in these assays?
mcGAS RapidFire: -4

What do the screens show for `O=C(Nc1cccc(-c2ccco2)c1)C1CCN(Cc2ccccn2)CC1`?
mcGAS RapidFire: -1

Results for COc1ccc(C(C)NCC(O)COc2ccc(Cl)cc2Cl)cc1F (stereo not drawn) ?
mcGAS RapidFire: -8
